From PubChem BioAssay AID623979 (Broad Institute, 2012)
Measured potencies and affinities stand elsewhere. Inconclusive results are not listed. Calls of active or inactive are those of the source.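 How the source made its calls: active means fitted half-maximal inhibition concentration at or below twice the top tested dose in every test run; inconclusive means runs disagree, or a weak flat response or poor fit; inactive means the rest, including flat or wrong-direction curves.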

molecular target: Cyclin-dependent kinase 5 activator 1 (Homo sapiens) + Cyclin-dependent kinase 5 (Homo sapiens) (UniProt Q15078+Q00535); experiment: inhibitors of human CDK5 activity – biochemical, microfluidic mobility shift, dry powder, set 2, selectivity assay for GSK3beta inhibitor project, dose response (AID 623979); settings: recombinant CDK5-p25, Caliper peptide conversion, 55 min; series mostly up to 35 µM
Sequence (Q00535 whole entry, looked up): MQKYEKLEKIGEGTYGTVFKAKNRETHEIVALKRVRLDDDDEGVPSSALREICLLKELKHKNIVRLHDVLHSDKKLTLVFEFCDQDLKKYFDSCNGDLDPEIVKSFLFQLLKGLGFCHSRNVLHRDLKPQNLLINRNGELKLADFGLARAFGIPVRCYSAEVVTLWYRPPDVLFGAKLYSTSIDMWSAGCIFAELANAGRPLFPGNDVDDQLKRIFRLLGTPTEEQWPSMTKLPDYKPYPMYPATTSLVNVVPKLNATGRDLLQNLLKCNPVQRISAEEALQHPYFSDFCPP
Sequence (Q15078 whole entry, looked up): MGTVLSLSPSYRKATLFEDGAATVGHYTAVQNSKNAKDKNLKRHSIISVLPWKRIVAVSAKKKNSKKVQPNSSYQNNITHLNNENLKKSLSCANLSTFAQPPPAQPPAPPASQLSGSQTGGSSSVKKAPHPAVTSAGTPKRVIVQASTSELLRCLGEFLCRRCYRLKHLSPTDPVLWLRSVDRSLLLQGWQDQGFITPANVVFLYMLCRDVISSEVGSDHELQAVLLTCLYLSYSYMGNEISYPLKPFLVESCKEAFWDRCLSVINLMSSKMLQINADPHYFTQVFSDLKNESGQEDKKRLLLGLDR

outcome, inactive:
CCOc1ccccc1/C=N/NC(=O)c1nnn(-c2nonc2N)c1CN1CCCCCC1
Cc1cccc(OCC(=O)Nc2ccc3c(c2)C(=O)NC3=O)c1
Clc1ccc(CSc2nnc(-c3ccncc3)o2)c(Cl)c1
COC(=O)c1ccc(CSc2ccc3nnc(-c4ccc(F)cc4)n3n2)o1
Cc1ccc(S(=O)(=O)N2CCN(CC(=O)N/N=C/c3ccccn3)CC2)cc1
Nc1nonc1-n1nnc(C(=O)N/N=C/c2c(F)cccc2Cl)c1-c1ccc2c(c1)OCO2
Nc1nonc1-n1nnc(C(=O)N/N=C/c2cccc(Cl)c2)c1CN1CCCCCC1
Nc1nc(NCC2CCCO2)nc(Nc2ccc(F)cc2)c1[N+](=O)[O-] (stereo not given)
Nc1nc(NCC2CCCO2)nc(Nc2ccc(Cl)cc2)c1[N+](=O)[O-] (stereo not given)
COc1cc(C(=O)N2CCN(c3ccccn3)CC2)cc(OC)c1OC
